Results taken from PubChem BioAssay (NCATS).
“And” between values parts separate entries of the source, which are not always exact repeats. Equal entries are not always repeated. Records with an inconclusive call do not appear. The source made the active and inactive calls. Unless noted, the call rests on the fitted dose curve; in most records, active means well fitted curve in the direction sought with a large enough effect; inconclusive means small, poorly fitted or top-dose-only effect, or another doubt; inactive means no such curve, though single readings can be large; an effect the other way counts as inactive or inconclusive.

Assays:
[1] = biological target: Mitogen-activated protein kinase 10 (Mus musculus) (UniProt Q61831); test: JNK3 AlphaScreen Assay (AID 530; active means well fitted curve in either direction with a large enough effect, not every such curve was filed as active;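 further: kinase came from lysate of stimulated human HepG2 cells; signal reports phosphorylation of biotinylated GST-cJun 1-79 at Ser73 with 10 µM ATP; on the % scale 0 is the no-effect control and ±100 the full control effect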)
How it was run: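 JNK3 came from HepG2 lysates pre-activated with IL-1beta and TNF-alpha and phosphorylated biotinylated GST-cJun (1-79) at 10 uM ATP, pH 7.6, room temperature. Compounds were titrated. AlphaScreen signal used anti-phospho-cJun (Ser73) antibody.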

[2] = biological target: Cytochrome P450 3A4 (Homo sapiens) (UniProt P08684); test: qHTS Assay for Inhibitors and Substrates of Cytochrome P450 3A4 (AID 884); further: nearly all actives have a fitted effect of over 50% in size; further: potency means the concentration at half of the fitted maximal effect; on activity change, negative = inhibition: on the % scale 0 is the no-effect control and ±100 the full control effect
Sequence of Cytochrome P450 3A4 (Homo sapiens) (P08684 whole entry, looked up): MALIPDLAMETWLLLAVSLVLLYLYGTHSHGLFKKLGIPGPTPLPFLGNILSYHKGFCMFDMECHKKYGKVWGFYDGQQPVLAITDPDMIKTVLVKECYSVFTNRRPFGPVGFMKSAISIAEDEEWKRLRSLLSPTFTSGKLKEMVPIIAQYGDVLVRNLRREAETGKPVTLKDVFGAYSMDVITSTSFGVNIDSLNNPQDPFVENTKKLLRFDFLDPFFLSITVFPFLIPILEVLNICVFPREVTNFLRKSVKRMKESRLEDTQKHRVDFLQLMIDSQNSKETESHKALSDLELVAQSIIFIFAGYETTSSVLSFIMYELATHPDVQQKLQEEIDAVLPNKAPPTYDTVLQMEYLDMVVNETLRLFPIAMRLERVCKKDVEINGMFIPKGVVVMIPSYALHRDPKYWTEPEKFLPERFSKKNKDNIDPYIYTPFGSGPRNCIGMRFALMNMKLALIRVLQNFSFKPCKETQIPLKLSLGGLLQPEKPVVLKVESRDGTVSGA
How it was run: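 20 nM human CYP3A4 with 25 uM Luciferin-PPXE (at KM) in 200 mM KPO4, preincubated 10 min with compound; NADPH regeneration started a 60 min RT reaction. Luciferin detected by luminescence, normalized to 57 uM ketoconazole as full inhibition.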

[3] = biological target: Cytochrome P450 3A4 (Homo sapiens) (UniProt P08684); test: qHTS Assay for Activators of Cytochrome P450 3A4 (AID 885); further: nearly all actives have a fitted effect of over 65% in size
How it was run: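 Quantitative HTS format: compounds preincubated with 20nM human CYP3A4 and Luciferin-PPXE substrate at KM, reaction started by NADPH regeneration, stopped after 60 min, luciferase luminescence read 20 min later.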

[4] = Confirmation and Secondary Assay for Modulators of Hemoglobin Beta Chain Splicing at IVS2 654 locus (AID 910); further: % of control where 0% means no effect
How it was run: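 HeLa cells stably carrying EGFP interrupted by mutant beta-globin IVS2-654 intron (CMV-driven) were treated with compound for 2 days at 37C; corrected splicing was scored as total peak GFP intensity per well (488 nm excitation, 500-520 nm emission).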

[5] = qHTS Assay for Lipid Storage Modulators (AID 1519; calls by dose curve; on activity change, negative = inhibition: on the % scale 0 is the no-effect control and ±100 the full control effect); details: Drosophila S3 cells, BODIPY lipid droplet/cell ratio, laser cytometry, cells loaded with oleic acid
How it was run: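 Cells seeded at 5,000 per well were treated with compounds over a concentration series and loaded with oleic acid (400 uM, as added). Lipid droplet fluorescence (488 nm excitation, 500-530 nm channel) was read by laser-scanning cytometry and normalized to 20 uM Triacsin C.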

[6] = biological target: Peroxisome proliferator-activated receptor alpha (Homo sapiens) (UniProt Q07869); test: qHTS assay for small molecule agonists of the peroxisome proliferator-activated receptor alpha (PPARalpha) signaling pathway (AID 651778); details: PathHunter PPARalpha complementation, chemiluminescence, 6 h; stronger effect = higher value; further: % of control where 0% means no effect
Sequence of Peroxisome proliferator-activated receptor alpha (Homo sapiens) (Q07869 whole entry, looked up): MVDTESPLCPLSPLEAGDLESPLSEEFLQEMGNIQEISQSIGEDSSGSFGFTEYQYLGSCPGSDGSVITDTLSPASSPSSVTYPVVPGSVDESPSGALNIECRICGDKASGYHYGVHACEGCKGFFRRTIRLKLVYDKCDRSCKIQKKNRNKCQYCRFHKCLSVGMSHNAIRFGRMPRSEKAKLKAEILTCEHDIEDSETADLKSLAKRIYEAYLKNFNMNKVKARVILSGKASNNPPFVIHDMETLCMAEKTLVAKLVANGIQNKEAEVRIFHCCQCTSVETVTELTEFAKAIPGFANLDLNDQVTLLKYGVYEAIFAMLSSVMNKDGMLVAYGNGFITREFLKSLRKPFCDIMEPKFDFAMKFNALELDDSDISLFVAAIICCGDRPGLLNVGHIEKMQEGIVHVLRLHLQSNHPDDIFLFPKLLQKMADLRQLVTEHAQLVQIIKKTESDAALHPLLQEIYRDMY
How it was run: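 Cells plated at 2,000/well and held overnight at 37 C, 5% CO2, then compound added by pin tool for 6 hr; after PathHunter detection reagent and 60 min at room temperature, chemiluminescence from enzyme complementation was read.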

[7] = qHTS assay for cell viability of HEK293 cells (AID 743288); details: ATP luminescence (CellTiter-Glo), 18 h; max response: stronger effect = lower value; further: nearly all actives have a fitted effect of over 50% in size; further: potency means the concentration at half of the fitted maximal effect
How it was run: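 Total intracellular ATP, measured with a luciferase-coupled reagent, indicates the number of viable HEK293 cells. Exposure to test chemicals lasts 18 h at 37 C in 1,536-well format at 2,000 cells/well.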

[8] = biological target: Cytochrome P450 1A2 (Homo sapiens) (UniProt P05177); test: p450-cyp1a2 (AID 410; calls by dose curve;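 further: -100% = full effect of reference inhibitor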)
Sequence of Cytochrome P450 1A2 (Homo sapiens) (P05177 whole entry, looked up): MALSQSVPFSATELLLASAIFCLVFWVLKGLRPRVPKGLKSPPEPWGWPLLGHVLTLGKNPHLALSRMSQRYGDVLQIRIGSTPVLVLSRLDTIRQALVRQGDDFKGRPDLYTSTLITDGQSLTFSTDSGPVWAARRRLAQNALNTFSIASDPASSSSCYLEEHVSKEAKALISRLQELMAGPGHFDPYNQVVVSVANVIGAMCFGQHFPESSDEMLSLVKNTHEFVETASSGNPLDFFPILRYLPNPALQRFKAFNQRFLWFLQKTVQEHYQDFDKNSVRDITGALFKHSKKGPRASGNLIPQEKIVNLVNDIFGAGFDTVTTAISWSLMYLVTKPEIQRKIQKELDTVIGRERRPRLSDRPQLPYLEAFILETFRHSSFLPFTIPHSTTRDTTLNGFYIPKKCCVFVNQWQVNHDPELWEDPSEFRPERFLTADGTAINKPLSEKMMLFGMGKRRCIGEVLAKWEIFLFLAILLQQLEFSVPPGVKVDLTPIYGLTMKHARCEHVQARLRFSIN
How it was run: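 Human CYP1A2 (20nM) demethylated Luciferin-ME at its Km (100uM) in 100mM KPO4. After 10 min compound preincubation, NADPH regeneration ran the reaction 60 min at room temperature. Luciferin was read by luminescence, normalized to 57 uM furafylline.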

[9] = biological target: Glucocorticoid receptor (Homo sapiens) (UniProt P04150); test: GR-GFP Redistribution (AID 450;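 active means compounds whose dose series gives a full or clear partial fitted curve of increased nuclear translocation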; further: potency means the concentration at half of the fitted maximal effect); details: U2OS GR-GFP nuclear translocation, laser cytometry, 2 h
Sequence of Glucocorticoid receptor (Homo sapiens) (P04150 whole entry, looked up, the tested form may be a part): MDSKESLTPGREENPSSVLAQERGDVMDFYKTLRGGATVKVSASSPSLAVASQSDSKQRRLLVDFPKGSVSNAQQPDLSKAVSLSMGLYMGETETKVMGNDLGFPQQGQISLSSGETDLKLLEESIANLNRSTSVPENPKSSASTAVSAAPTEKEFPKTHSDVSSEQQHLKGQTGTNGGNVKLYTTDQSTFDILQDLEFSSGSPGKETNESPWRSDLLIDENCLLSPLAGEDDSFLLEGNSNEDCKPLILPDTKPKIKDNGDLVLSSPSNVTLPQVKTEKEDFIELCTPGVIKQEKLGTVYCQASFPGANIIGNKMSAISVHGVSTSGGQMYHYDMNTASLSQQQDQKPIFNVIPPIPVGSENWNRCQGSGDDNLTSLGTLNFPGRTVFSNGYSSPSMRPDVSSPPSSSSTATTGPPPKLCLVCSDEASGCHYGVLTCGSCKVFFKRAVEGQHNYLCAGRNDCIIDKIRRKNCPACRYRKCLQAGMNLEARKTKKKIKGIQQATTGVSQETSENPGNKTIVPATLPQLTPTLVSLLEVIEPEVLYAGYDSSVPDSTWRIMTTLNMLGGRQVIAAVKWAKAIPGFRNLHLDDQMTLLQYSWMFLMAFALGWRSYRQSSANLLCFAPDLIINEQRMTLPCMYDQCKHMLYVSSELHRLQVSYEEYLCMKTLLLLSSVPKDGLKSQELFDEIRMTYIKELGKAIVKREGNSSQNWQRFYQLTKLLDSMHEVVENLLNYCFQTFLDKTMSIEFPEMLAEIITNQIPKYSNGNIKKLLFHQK

[10] = biological target: Ubiquitin carboxyl-terminal hydrolase 1 (Homo sapiens) (UniProt O94782); test: Inhibitors of USP1/UAF1: Pilot qHTS (AID 504865);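 further: rhodamine fluorescence freed from ubiquitin-rhodamine substrate followed over time; top concentration of the series differs between compounds; on the % scale 0 is the no-effect control and ±100 the full control effect; nearly all actives have a fitted effect of over 35% in size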
Sequence of Ubiquitin carboxyl-terminal hydrolase 1 (Homo sapiens) (O94782 whole entry, looked up): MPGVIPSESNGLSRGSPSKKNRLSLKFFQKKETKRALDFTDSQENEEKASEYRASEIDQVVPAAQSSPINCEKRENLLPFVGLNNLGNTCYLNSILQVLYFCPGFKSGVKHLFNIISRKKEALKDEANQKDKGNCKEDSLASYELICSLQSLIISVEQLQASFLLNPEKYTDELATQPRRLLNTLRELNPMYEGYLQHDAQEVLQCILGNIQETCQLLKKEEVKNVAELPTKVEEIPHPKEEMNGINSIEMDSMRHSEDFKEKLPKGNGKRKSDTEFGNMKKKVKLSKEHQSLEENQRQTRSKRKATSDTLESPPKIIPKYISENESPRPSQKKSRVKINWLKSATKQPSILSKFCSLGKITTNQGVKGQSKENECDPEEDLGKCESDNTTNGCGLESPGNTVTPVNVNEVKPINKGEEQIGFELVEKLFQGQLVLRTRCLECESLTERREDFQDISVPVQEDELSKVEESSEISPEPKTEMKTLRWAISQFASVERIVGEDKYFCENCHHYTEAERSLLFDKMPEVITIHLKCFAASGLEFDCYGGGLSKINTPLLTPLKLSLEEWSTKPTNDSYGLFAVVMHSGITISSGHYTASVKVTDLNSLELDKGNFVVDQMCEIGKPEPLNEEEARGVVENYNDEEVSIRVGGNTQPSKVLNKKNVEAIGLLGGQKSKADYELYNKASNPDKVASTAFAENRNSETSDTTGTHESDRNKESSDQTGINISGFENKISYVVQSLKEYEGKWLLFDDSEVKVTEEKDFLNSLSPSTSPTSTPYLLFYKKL
How it was run: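 Deubiquitinase activity followed as kinetic rhodamine fluorescence release from 150 nM Ub-Rho. 1 nM USP1/UAF1 with compound, after 15 min room-temperature preincubation, in HEPES pH 7.8 buffer containing TCEP, EDTA, BSA and Tween-20.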

[11] = biological target: Glucocorticoid receptor (Homo sapiens) (UniProt P04150); test: GR-EFC Redistribution (AID 451; calls by dose curve; further: potency means the concentration at half of the fitted maximal effect); details: CHO-K1 GR-EFC translocation, beta-gal luminescence, 2 h
How it was run: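 CHO-K1 cells stably expressing nuclear-localized β-gal enzyme acceptor and GR fused C-terminally to the enzyme donor fragment; ligand-driven nuclear translocation restores β-gal by complementation. Compounds titrated up to 46 uM final, 2 h at 37 °C; luminescence read.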

[12] = biological target: 3',5'-cyclic-AMP phosphodiesterase 4B (Homo sapiens) (UniProt Q07343); test: qHTS Assay for Inhibitors of PDE-IV (AID 607; active means well fitted activation curve with a large enough effect in the main read-out, with a control signal flat, not every such curve was filed as active; further: % of control where 0% means no effect)
How it was run: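 Live HEK293 cells with a modified cyclic nucleotide-gated (CNG) channel report intracellular cAMP via membrane-potential dye fluorescence (ex 535/em 590 nm). Endogenous PDE-IV was targeted. Compounds were tested at up to 22.9 uM final; RO 20-1724 100 uM served as control.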

[13] = biological target: DNA dC->dU-editing enzyme APOBEC-3G (Homo sapiens) (UniProt Q9HC16); test: qHTS for inhibitors of Vif-A3G interactions: Validation (AID 588379); further: 0% is about no effect
Sequence of DNA dC->dU-editing enzyme APOBEC-3G (Homo sapiens) (Q9HC16 whole entry, looked up): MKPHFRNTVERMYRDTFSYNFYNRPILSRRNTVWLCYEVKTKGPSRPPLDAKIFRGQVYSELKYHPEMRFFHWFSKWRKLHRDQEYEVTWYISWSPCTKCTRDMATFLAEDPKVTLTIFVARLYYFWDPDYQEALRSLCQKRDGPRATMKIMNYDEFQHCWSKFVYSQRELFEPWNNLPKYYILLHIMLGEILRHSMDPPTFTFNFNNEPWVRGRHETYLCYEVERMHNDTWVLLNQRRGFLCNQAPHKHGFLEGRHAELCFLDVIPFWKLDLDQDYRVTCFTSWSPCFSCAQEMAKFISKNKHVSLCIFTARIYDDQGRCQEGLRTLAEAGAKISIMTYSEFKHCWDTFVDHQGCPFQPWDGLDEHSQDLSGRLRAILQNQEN
How it was run: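 HeLa cells stably expressing Vif and A3G-eYFP, 700 cells/well, incubated overnight at 37 deg C, then exposed to compound overnight at 37 deg C. Inhibition of Vif-mediated degradation read as increased yellow fluorescence (Ex 488/Em 500-530) by laser-scanning cytometry.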

[14] = biological target: ATP-dependent 6-phosphofructokinase (Trypanosoma brucei brucei) (UniProt O15648); test: qHTS Assay to Find Inhibitors of T. brucei phosphofructokinase: hit validation (AID 492961);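 further: luminescence reports ADP formed as PFK phosphorylates fructose-6-phosphate with ATP; on the % scale 0 is the no-effect control and ±100 the full control effect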
Sequence of ATP-dependent 6-phosphofructokinase (Trypanosoma brucei brucei) (O15648 whole entry, looked up): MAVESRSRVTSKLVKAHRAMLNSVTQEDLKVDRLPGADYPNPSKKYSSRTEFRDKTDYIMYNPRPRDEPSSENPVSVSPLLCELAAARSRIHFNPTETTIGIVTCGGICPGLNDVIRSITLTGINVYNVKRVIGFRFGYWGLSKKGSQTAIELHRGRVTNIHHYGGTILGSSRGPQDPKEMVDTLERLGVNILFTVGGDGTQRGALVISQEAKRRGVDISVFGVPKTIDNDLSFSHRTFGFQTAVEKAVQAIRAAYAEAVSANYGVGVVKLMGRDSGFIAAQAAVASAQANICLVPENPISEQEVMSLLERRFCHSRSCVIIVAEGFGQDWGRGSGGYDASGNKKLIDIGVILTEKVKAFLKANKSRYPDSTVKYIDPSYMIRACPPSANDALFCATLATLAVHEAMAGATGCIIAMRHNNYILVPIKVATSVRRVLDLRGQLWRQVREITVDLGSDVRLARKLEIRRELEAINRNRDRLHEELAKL
How it was run: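 PFK 1.25 nM, F6P 0.5 mM, ATP 0.1 mM, MgCl2 5 mM, 0.1 M TEA pH 8.0, Tween20 0.01%, BSA 0.1%; 45 min RT. ADP-Glo two-step detection, luminescence. qHTS titration; curve fitting with curve-class categorization.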

[15] = biological target: Luciferin 4-monooxygenase (Photinus pyralis) (UniProt P08659); test: Biochemical firefly luciferase enzyme assay for NPC (AID 624030);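 further: purified P. pyralis luciferase at 10 nM with luciferin and ATP substrate; 0% = DMSO and -100% = full luciferase inhibition by PTC124 control; nearly all actives have a fitted effect of over 70% in size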
Sequence of Luciferin 4-monooxygenase (Photinus pyralis) (P08659 whole entry, looked up): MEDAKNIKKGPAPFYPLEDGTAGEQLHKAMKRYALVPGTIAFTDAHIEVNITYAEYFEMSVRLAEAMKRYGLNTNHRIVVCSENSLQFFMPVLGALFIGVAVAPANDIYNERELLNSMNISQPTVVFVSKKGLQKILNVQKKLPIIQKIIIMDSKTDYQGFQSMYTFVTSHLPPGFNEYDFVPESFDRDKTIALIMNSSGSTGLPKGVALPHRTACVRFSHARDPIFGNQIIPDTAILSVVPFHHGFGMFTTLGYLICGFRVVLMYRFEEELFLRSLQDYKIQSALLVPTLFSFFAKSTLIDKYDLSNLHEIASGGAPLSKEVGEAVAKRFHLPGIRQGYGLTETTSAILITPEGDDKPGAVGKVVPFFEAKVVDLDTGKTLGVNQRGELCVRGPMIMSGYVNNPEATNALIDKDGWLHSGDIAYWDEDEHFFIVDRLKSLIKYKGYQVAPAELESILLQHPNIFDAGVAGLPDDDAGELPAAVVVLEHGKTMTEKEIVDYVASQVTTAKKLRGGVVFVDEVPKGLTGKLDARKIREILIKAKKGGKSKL
How it was run: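 Counter-screen for direct inhibition of the luciferase enzyme by approved-drug library compounds, run at 10 nM enzyme in 50 mM Tris acetate (final). Luminescence was read within 5 min of enzyme-buffer addition and normalized to PTC124 versus DMSO (0%).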

[16] = qHTS profiling for inhibitors of Plasmodium falciparum proliferation (AID 504749); further: potency means the concentration at half of the fitted maximal effect;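 on activity, negative = inhibition: 0% = DMSO vehicle and full inhibition = artemisinin control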; on all read-outs here: nearly all actives have a fitted effect of over 60% in size; details: P. falciparum in erythrocytes, SYBR Green DNA, 72 h; for activity, negative = inhibition: at 28.7 µM (top of the series)
How it was run: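 P. falciparum-infected erythrocytes (0.3% parasitemia, 2.5% hematocrit final) were exposed to compounds for 72 h at 37 C in 5% CO2, then lysed with SYBR Green buffer overnight at room temperature; parasite DNA fluorescence was normalized to artemisinin and DMSO controls.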

[17] = Confirmation and Secondary Assay for Modulators of Hemoglobin Beta Chain Splicing at IVS2 705 locus (AID 930);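 further: HeLa cells stably expressing the EGFP-705 splicing reporter; GFP fluorescence per well restored by corrected splicing of the IVS2-705 intron in EGFP; % of control where 0% means no effect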
How it was run: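 Read-out: total peak GFP fluorescence per well (488 nm excitation, 500-520 nm emission) by laser-scanning cytometry. Cells: HeLa EGFP-705 splicing reporter, 2 days compound exposure in Optimem/2% FCS.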

[18] = measured here: cell count channel max response
[19] = measured here: lipid channel max response

## O=C1C(Cl)=C(Cl)C(=O)C(Cl)=C1Cl
[1]
  outcome: inactive
[2]
  Potency: 2 µM (active)
[3]
  Potency: inactive
[4]
  Potency: inactive
[5]; at 57.5 µM (top of the series)
  activity change, negative = inhibition: -9.83% (inactive)
[5]; [18]
  max response: -3.14%
[5]; [19]
  max response: -11.5%
[6]
  max response: -6.11% (inactive)
[7]
  Potency: 39.8 µM (active)

## CC(=O)O[C@H]1C[C@@H](O[C@@H]2[C@H](C)O[C@H](O[C@@H]3[C@H](C)O[C@H](O[C@@H]4CC[C@@]5(C)[C@@H](CC[C@]6(C)[C@]5(C)C[C@H](O)[C@]5(C)[C@@H](C7=CC(=O)OC7)CC[C@@]56O)C4)C[C@@H]3O)C[C@@H]2O)O[C@@H](C)[C@H]1O[C@H]1O[C@@H](CO)[C@@H](O)[C@@H](O)[C@@H]1O
[8]
  Potency: inactive
[9]
  Potency: > 20.6 µM (inactive)
[1]
  outcome: inactive
[5]; at 25.7 µM (top of the series)
  activity change, negative = inhibition: -1.77% (inactive)
[5]; [18]
  max response: -6.91%
[5]; [19]
  max response: -8.38%
[10]
  Potency: inactive

## C[N+]1=Cc2cc3c(cc2CC1)OCO3
[8]
  Potency: inactive
[9]
  Potency: > 46 µM (inactive)
[11]
  Potency: > 46 µM (inactive)
[1]
  outcome: inactive
[12]
  Potency: inactive
[2]
  Potency: inactive
[5]; at 57.5 µM (top of the series)
  activity change, negative = inhibition: 4.74% (inactive)
[5]; [18]
  max response: 15.4%
[5]; [19]
  max response: 22.1%
[13]
  outcome: inactive

## COc1cc2c(cc1OC)[C@@]13CCN4CC5=CCOC6CC(=O)N2C1[C@H]6[C@@H]5C[C@@H]43 (stereo not given in full)
[2]
  Potency: inactive
[4]
  Potency: inactive
[5]; at 57.5 µM (top of the series)
  activity change, negative = inhibition: 14% (inactive)
[5]; [18]
  max response: 9.29%
[5]; [19]
  max response: 26.2%
[14]
  Potency: inactive
[10]
  Potency: inactive
[15]
  Potency: inactive
[16]; parasite line A
  activity, negative = inhibition: -1.63% (inactive)
[16]; parasite line B
  activity, negative = inhibition: 1.63% (inactive)

## C=CC1CN2CCC1CC2C(OC(=O)OCC)c1ccnc2ccc(OC)cc12 (stereo not given)
[2]
  Potency: 7.94 µM (active)
[3]
  Potency: inactive
[4]
  Potency: inactive
[17]
  Potency: inactive
[5]; at 57.5 µM (top of the series)
  activity change, negative = inhibition: 5.87% (inactive)
[5]; [18]
  max response: 0.936%
[5]; [19]
  max response: 9.58%
[14]
  Potency: inactive
[10]
  Potency: inactive
[15]
  Potency: inactive
[16]; parasite line A
  Potency: 1.58 µM (active)
[16]; parasite line B
  Potency: 2.24 µM (active)

## CNC(=O)Oc1ccc2c(c1)[C@@]1(C)CCN(C)C1N2C (stereo not given in full)
[5]; at 57.5 µM (top of the series)
  activity change, negative = inhibition: 4.58% (inactive)
[5]; [18]
  max response: 3.75%
[5]; [19]
  max response: 14.3%
[10]
  Potency: inactive

## CCCCCCCCCc1ccc(O)cc1
[3]
  Potency: inactive
[4]
  Potency: inactive
[17]
  Potency: inactive
[5]; at 57.5 µM (top of the series)
  activity change, negative = inhibition: 4.47% (inactive)
[5]; [18]
  max response: 4.78%
[5]; [19]
  max response: 11%
[6]
  max response: 6.94% (inactive) and 6.09% (inactive)
[7]
  max response: -7.88% (inactive)

## C=C[C@H]1CN2CCC1C[C@@H]2C(O)c1ccnc2ccccc12 (stereo not given in full)
[2]
  Potency: inactive
[5]; at 57.5 µM (top of the series)
  activity change, negative = inhibition: 7.24% (inactive)
[5]; [18]
  max response: 20.2%
[5]; [19]
  max response: 27.5%
[10]
  Potency: inactive
[13]
  outcome: inactive

## CNC(=O)Oc1cccc2c1OC(C)(C)O2
[2]
  Potency: inactive
[4]
  Potency: inactive
[17]
  Potency: inactive
[5]; at 57.5 µM (top of the series)
  activity change, negative = inhibition: 5.39% (inactive)
[5]; [18]
  max response: 18%
[5]; [19]
  max response: 22.8%
[10]
  Potency: inactive
[6]
  max response: -1.3% (inactive)
[7]
  max response: -19.8% (inactive)
